# AHR act – activates the human aryl hydrocarbon receptor | activation, % at 5 µM | P35869 | 320,000 tested, 2.5% active | AHR-responsive luciferase reporter cells, luminescence; in the data active = activation above about 47%
# Wnt act – activates Wnt/beta-catenin signaling in a reporter cell assay | 300,000 tested, 1.2% active | activation, % at 9.35 µM | activator, plate reader | AID 743398; in the data active = activation above about 30%, passing the limit was not always enough; inconclusive = no clear call, values can overlap the other calls
# esBAF inh – SWI/SNF esBAF complex inhibition; reporter increase, % at 12.5 µM; 350,000 tested, 2% active; mouse ES cells, Bmi1-luciferase knock-in reporter, 24 h; 100% = twice the neutral-well signal; AID 602393; in the data active = activation above about 40%; inconclusive = no clear call, values can overlap the other calls;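 note: a rise in the Bmi1 reporter signal indicates esBAF inhibition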
# FXN GAA850 act – frataxin GAA850 promoter activation | activation, % at 6 µM | AID 540364 | HEK293 lucGAA850 FXN promoter luciferase reporter, 24 h; percent of 10 µM SAHA response | 360,000 tested, 0.56% active;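 active = activation above the average of all compounds screened plus 3 SD, cutoff fixed separately per campaign, cut at about 7.5% in these data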
# MITF TRPM1 HTS – increases MITF-driven TRPM1 promoter luciferase signal; SK-MEL-5 TRPM1-promoter luciferase, 24 h; % of positive control, neutral wells = 0; AID 588334; activation, % at 12.5 µM; 300,000 tested, 0.75% active;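 active = mean activation of at least 80% with every replicate also reaching 80%; inconclusive = mean reaches 80% but some replicate falls short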
# GAA30 counter – GAA30 FXN promoter activation counter-screen | shares compounds with FXN GAA850 act | HEK293 lucGAA30 FXN promoter luciferase, 24 h; DMSO = 0%, 5 µM ipriflavone = 100% | activation, % at 6 µM | 1,900 tested, 66% active;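 active = mean activation above the mean of solvent-only control wells plus 3 SD, cut at about 22% in these data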;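 note: counterscreen of GAA850 promoter hits where activity marks nonselective or luminescence artifacts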
# FXN GAA850 conf – confirmation of GAA850 frataxin (FXN) promoter activators; activation, % at 6 µM; HEK293 lucGAA850 FXN promoter luciferase reporter, 24 h; 100% = activation by SAHA; shares compounds with FXN GAA850 act; 1,900 tested, 86% active;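 active = mean activation above a set limit taken from the primary screen, cut at about 8% in these data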
# A number is an active result; - = inactive; ? = inconclusive; . = no result given. In the library only some 4.2% were active in any assay of this set; here they are far more common.
SMILES,AHR act,Wnt act,esBAF inh,FXN GAA850 act,MITF TRPM1 HTS,GAA30 counter,FXN GAA850 conf
CC(C)OP(=O)(c1ccc(N(C)C)cc1)C(O)c1ccc(C(C)C)cc1 (stereo unspecified),-,-,-,11,-,29,13
N#Cc1c(-c2ccco2)cc(-c2ccc(F)cc2)nc1N,-,.,-,-,-,.,.
C[C@@H]1CN([C@H](C)CO)C(=O)c2cc(Br)cnc2O[C@H]1CN(C)C(=O)Nc1ccc(F)cc1,.,.,-,.,.,.,.
C[C@H]1CCCCO[C@H](CN(C)C(=O)Cc2ccccc2)[C@@H](C)CN([C@@H](C)CO)C(=O)c2cc(NC(=O)Nc3ccc(F)cc3)ccc2O1,.,.,-,.,.,.,.
CO[C@@H](CN(C)S(=O)(=O)c1cccc(Cl)c1)[C@H](C)CN([C@@H](C)CO)S(=O)(=O)c1cccc(Cl)c1,.,.,-,.,.,.,.
COc1ccc(CCN2C(=O)c3[nH]nc(-c4ccccc4O)c3C2c2ccccc2)cc1OC (stereo unspecified),-,-,-,13.3,.,-,8.9
Nc1nc(-c2ccccc2)nn1C(=O)c1ccco1,-,-,.,-,-,.,.
CCc1cccc(CC)c1NC(=O)/C(C#N)=C/c1ccccc1C(F)(F)F,-,.,.,8.0,-,-,13
CNC[C@H]1Oc2ccc(NS(=O)(=O)c3ccc(F)cc3)cc2CC(=O)N([C@@H](C)CO)C[C@@H]1C,.,.,-,.,.,.,.
C[C@H](CO)N1C[C@H](C)[C@@H](CN(C)S(=O)(=O)c2cn(C)cn2)OCCCC[C@H](C)Oc2ccc(NS(C)(=O)=O)cc2C1=O,.,.,-,.,.,.,.
C[C@@H]1CN([C@H](C)CO)C(=O)c2cccc(NS(=O)(=O)c3ccc(F)cc3)c2O[C@@H]1CN(C)S(C)(=O)=O,.,.,-,.,.,.,.
C=C(C)CSc1nncn1/N=C/c1ccc(OC)cc1,-,.,50,11,98,102,34
CN1CCN(C(=O)C[C@@H]2C[C@H]3c4cc(NC(=O)C5CCOCC5)ccc4O[C@H]3[C@H](CO)O2)CC1,.,.,-,.,.,.,.
O=C(Nc1cc(F)ccc1F)N1C[C@@H]2[C@H](c3ccccc31)[C@@H](CO)N2Cc1cccnc1,.,.,-,.,.,.,.
O=C(CSc1ncn[nH]1)Nc1c(F)cc(F)cc1Br,-,.,-,14,-,-,-
C/C(=N/NC(=O)c1ccc(Br)o1)C(C)C,-,-,.,9.1,-,-,-
O=C(CCN1CCCCC1)NCC[C@@H]1CC[C@H](NC(=O)Nc2ccc(Cl)cc2)[C@H](CO)O1,.,.,-,.,.,.,.
O=c1[nH]c(-c2cccnc2)nc2ccccc12,-,-,-,-,-,.,.
C=CCN(C(=O)c1oc2c(Cl)cc(C)cc2c1C)C1CCS(=O)(=O)C1 (stereo unspecified),-,-,64,8.1,111,102,40
CC(C)Cc1cc(-c2ccco2)c(C#N)c(N)n1,-,.,-,8.2,.,-,18
CCN1C(=O)[C@H]2[C@@H](c3ccccc3)N3C(=O)N(c4cccc(F)c4)C(=O)[C@@]3(CC(C)C)[C@H]2C1=O,-,.,-,8.8,-,25,-
CC[C@]12c3[nH]c4ccc(OC)cc4c3CCN1C(=O)C(CC(=O)NCC13CC4CC(CC(C4)C1)C3)C[C@@H]2C(=O)N1CCN(C(=O)C2CC2)CC1 (stereo partly specified),.,-,-,15,-,23,15
COc1cc2c3c(cccc3c1)C(=O)N(CCN1CCCC1)C2=O,.,-,.,27,.,-,131
COc1cc(/C=C/C(=O)O)ccc1O,-,-,-,16,.,-,-
Cc1ccc(C(=O)Nc2ccc3c(c2)OCO3)cc1,-,-,-,-,-,.,.
SMILES,AHR act,Wnt act,esBAF inh,FXN GAA850 act,MITF TRPM1 HTS,GAA30 counter,FXN GAA850 conf
C[C@@H]1CCCCO[C@H](CN(C)C(=O)Nc2ccccc2)[C@H](C)CN([C@@H](C)CO)C(=O)c2cc(NS(=O)(=O)c3cccs3)ccc2O1,.,.,-,.,.,.,.
O=C1O[C@@H](c2ccc(O)cc2)Cc2cccc(O)c21,-,-,-,-,-,.,.
O=C(NCCc1ccccc1)c1cc(-c2ccco2)on1,-,141.3,-,13.3,-,153.1,54.3
CC(C)NC(=O)Nc1cccc2c1O[C@@H](CN(C)Cc1ccc(-c3ccccc3)cc1)[C@@H](C)CN([C@@H](C)CO)C2=O,.,.,-,.,.,.,.
C/C(=N\Nc1nc(C)cc(C)n1)c1ccc(C)o1,-,-,.,-,.,.,.
O=C(O)C1CCN(C(=O)c2ccco2)CC1,-,-,-,-,-,.,.
Cc1ccc(C(=O)Nc2nc3ccccc3[nH]2)cc1,-,-,-,-,-,.,.
COc1ccccc1NC(=O)N1C[C@@H]2[C@H](c3ccccc31)[C@@H](CO)N2C(=O)c1ccccc1,.,.,-,.,.,.,.
CC(=O)Nc1c(Cl)cc2c(c1Cl)Cc1ccccc1-2,.,-,.,-,-,.,.
COc1cc2c(cc1NC(=O)CSc1ccc(Cl)cc1)oc1ccccc12,-,.,-,-,-,.,.
COc1ccc(CN(C)C[C@H]2Oc3ccc(NS(=O)(=O)c4ccc(F)cc4)cc3C(=O)N([C@@H](C)CO)C[C@H]2C)cc1,.,.,-,.,.,.,.
COc1cccc(C(=O)Nc2cc3c(cc2Cl)OCCCO3)c1,-,37.9,.,7.9,-,101.4,31.8
COc1cc(O)c2c(=O)c(-c3ccc(O[C@@H]4O[C@H](CO)[C@@H](O)[C@H](O)[C@H]4O)cc3)coc2c1,.,36,-,9.0,-,108,31
COC(=O)CCS(=O)(=O)c1nc(-c2ccccc2)cc(C(F)(F)F)n1,-,.,.,-,-,.,.
Cc1nnc(C)n1/N=C/c1ccc(O)cc1,-,-,-,-,-,.,.
C=CCNc1nc(Cl)nc(Nc2ccc(OC)cc2)n1,-,-,-,8.1,-,64,25
O=C(COC(=O)c1cccnc1)c1ccc(Cl)cc1,-,-,-,11.1,-,21.9,-
CN1C(=O)c2cc(NC(=O)c3ccc(F)cc3)ccc2OC[C@H]2O[C@@H](CC(=O)NC3CCC3)CC[C@H]21,.,.,-,.,.,.,.
CC1(C)Cc2c(c(-c3ccco3)nc3sc4c(NCCCO)ncnc4c23)CO1,-,-,-,7.7,-,-,14
C[C@@H]1CCCCO[C@@H](CN(C)S(C)(=O)=O)[C@@H](C)CN([C@H](C)CO)C(=O)c2cc(NS(C)(=O)=O)ccc2O1,.,.,-,.,.,.,.
COc1ccc(C2=Nn3c(nnc3-c3cccnc3)SC2)cc1OC,-,.,-,14.6,.,31.5,19.9
